Source: PubChem BioAssay
Calls of active or inactive are those of the source. Unless noted, no rule for the calls is given here.

What was measured:
[1] = compounds binding Alexa647 anti-His antibody – biochemical, small-molecule microarray, 635 nm fluorescence, artefact control for SMM control protein annotation, primary screen (AID 1128); conditions: higher = more signal;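 also: score merges feature fluorescence with signal-to-noise for each printed compound spot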
[2] = system: Human papillomavirus type 1a E7 protein (residues 1-88); assay: HPV1a E7 small-molecule binders, primary screen, biochemical, small-molecule microarray, residues 1-88, 635 nm (AID 1129); conditions: small-molecule microarray binding, fluorescence 635 nm; higher = more signal
[3] = molecular target: Focal adhesion kinase 1 (Homo sapiens) (UniProt Q05397); assay: PTK2 protein binding on printed compound slides – biochemical, small-molecule microarray, 635/667 nm fluorescence, BSA, DTT, primary screen (AID 1130); conditions: 635 nm fluorescence, higher = more signal;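 also: composite of spot emission at 667 nm and signal to noise over triplicate slides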
Chain of Focal adhesion kinase 1 (Homo sapiens) (Q05397 whole entry, looked up): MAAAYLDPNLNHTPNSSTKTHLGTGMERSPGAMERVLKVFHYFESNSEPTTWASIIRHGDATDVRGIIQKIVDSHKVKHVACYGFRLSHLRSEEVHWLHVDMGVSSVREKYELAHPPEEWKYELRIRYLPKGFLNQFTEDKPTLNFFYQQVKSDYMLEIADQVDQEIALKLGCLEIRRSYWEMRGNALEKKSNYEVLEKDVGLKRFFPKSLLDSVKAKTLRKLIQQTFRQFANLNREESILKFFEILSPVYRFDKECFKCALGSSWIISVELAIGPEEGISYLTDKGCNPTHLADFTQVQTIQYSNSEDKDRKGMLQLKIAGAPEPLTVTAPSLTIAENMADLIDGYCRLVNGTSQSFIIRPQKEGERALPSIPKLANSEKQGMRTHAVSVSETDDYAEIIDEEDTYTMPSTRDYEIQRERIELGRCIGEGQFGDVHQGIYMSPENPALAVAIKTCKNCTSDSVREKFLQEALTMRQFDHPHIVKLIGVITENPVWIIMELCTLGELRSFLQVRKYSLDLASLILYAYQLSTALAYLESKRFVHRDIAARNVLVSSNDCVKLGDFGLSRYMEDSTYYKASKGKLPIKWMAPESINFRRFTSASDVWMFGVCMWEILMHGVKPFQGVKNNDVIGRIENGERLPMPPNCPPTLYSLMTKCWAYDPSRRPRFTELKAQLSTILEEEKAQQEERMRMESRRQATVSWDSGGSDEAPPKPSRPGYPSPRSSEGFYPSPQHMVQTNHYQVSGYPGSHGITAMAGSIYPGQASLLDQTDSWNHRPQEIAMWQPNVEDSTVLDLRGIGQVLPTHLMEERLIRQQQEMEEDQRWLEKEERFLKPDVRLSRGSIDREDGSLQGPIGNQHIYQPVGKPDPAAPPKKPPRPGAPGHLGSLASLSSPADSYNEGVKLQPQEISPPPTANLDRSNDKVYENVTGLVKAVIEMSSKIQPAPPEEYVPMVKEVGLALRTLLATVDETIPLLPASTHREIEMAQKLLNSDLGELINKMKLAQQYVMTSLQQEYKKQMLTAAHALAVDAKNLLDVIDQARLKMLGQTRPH

[4] = system: Fibrinogen (Alexa647-labelled); assay: Alexa647-fibrinogen binding to printed small molecules – biochemical, small-molecule microarray, 635/667 nm fluorescence, artefact control for SMM control-protein annotation, profiling panel (AID 1131); conditions: fibrinogen-A647 binding fluorescence, higher = more signal;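 also: z-score merges 667 nm fluorescence with per-spot signal-to-noise over triplicate slides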
[5] = molecular target: Follistatin (Homo sapiens) (UniProt P19883); assay: FST protein binding to printed compounds – biochemical, small-molecule microarray, 635/667 nm fluorescence, primary screen (AID 1132); conditions: 635 nm fluorescence, higher = more signal
Chain of Follistatin (Homo sapiens) (P19883 whole entry, looked up): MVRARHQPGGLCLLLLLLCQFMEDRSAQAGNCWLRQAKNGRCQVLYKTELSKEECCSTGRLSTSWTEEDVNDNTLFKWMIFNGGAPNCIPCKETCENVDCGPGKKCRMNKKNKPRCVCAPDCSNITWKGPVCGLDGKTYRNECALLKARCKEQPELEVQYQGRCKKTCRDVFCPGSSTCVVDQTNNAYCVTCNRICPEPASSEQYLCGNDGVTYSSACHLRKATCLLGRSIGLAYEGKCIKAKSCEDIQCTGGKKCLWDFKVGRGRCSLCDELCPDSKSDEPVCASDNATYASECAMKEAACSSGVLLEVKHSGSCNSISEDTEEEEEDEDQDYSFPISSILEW

[6] = molecular target: Fibroblast growth factor 2 (Homo sapiens) (UniProt P09038); assay: basic fibroblast growth factor binding to printed compounds – biochemical, small-molecule microarray, 635/667 nm fluorescence, primary screen (AID 1133); conditions: FGF2, fluorescence 635/667, higher = more signal
Chain of Fibroblast growth factor 2 (Homo sapiens) (P09038 whole entry, looked up): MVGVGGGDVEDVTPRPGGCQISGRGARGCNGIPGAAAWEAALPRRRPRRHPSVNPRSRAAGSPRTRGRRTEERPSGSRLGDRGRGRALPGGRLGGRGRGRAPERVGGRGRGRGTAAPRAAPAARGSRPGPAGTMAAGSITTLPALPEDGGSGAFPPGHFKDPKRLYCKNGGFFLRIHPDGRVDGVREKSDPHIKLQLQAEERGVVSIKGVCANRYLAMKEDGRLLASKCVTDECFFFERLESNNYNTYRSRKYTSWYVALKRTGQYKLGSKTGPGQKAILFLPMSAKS

[7] = JC-1 mitochondrial potential readout, lung cancer cells – cell-based, A549, JC-1 fluorescence, basal, 24 h, 100 nL, profiling panel (AID 1138); conditions: higher = more signal;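 also: A549 lung adenocarcinoma cells under basal conditions with no added stimulus; test concentration not given here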
Lefty1 = Lefty1 protein binding to printed compounds – biochemical, small-molecule microarray, 635/667 nm fluorescence, primary screen (AID 1139); conditions: fluorescence 635/667, higher = more signal
[8] = system: wheat germ agglutinin (Triticum aestivum), Alexa647-labelled; assay: Alexa647-WGA lectin binding to printed small molecules – biochemical, small-molecule microarray, 635/667 nm fluorescence, artefact control for SMM control-protein annotation, profiling panel (AID 1140); conditions: WGA-A647 binding, 635 nm fluorescence, higher = more signal;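 also: score merges 667 nm feature emission with signal to noise over triplicate slides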
[9] = molecular target: Luciferin 4-monooxygenase (Photinus pyralis) (UniProt P08659); assay: inhibition of purified Photinus pyralis luciferase – biochemical, luminescence, purified enzyme, 2006 set, primary screen (AID 1141); conditions: purified firefly luciferase, SteadyGlo luminescence, 30 min; higher = more signal, called active from +8 up or from −8 down;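 also: cell-free assay with purified firefly luciferase at 100 ng per well in PBS; test concentration not given here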
Chain of Luciferin 4-monooxygenase (Photinus pyralis) (P08659 whole entry, looked up): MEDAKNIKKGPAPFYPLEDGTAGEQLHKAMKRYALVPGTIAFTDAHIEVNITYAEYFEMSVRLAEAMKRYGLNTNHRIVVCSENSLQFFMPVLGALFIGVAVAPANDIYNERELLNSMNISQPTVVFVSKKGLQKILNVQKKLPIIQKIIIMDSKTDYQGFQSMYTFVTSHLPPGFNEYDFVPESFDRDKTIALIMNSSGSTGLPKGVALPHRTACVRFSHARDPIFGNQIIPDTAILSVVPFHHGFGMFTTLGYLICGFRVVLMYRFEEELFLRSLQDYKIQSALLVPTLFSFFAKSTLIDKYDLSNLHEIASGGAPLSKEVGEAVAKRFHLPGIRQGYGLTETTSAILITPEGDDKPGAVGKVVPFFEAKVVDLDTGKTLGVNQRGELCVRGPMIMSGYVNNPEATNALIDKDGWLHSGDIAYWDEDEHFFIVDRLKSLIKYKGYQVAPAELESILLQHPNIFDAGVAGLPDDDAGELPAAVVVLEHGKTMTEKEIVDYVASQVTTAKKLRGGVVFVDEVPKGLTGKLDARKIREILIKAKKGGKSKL

[10] = system: Wnt5a (protein binding on small-molecule microarray); assay: small molecules binding Wnt5a protein – biophysical, small-molecule microarray, 635/667 nm fluorescence, primary screen (AID 1142); conditions: 635 nm fluorescence, higher = more signal;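 also: fluorescence read at 667 nm with signal to noise per printed feature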
[11] = ATP-based viability of Huh7 replicon cells – cell-based, CellTiter-Glo luminescence, basal, 48 h, cytotoxicity control for HCV replication inhibitor project, primary screen (AID 1143); conditions: higher = more signal, called active from +8 up or from −8 down;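 also: Huh7 hepatoma cells carrying a hepatitis C replication reporter with no stimulus; test concentration not given here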
[12] = Pseudomonas biofilm growth suppression – PAO1 strain, BacTiter-Glo luminescence, LB-PBS, primary screen (AID 1144); conditions: P. aeruginosa PAO1 biofilm, 12 h, higher = more signal
[13] = basal CRE-LacZ reporter activity in PC12 – cell-based, unstimulated, primary screen (AID 1145); conditions: no forskolin, luminescence, 4.5 h, higher = more signal, called active from +8 up or from −8 down
[14] = forskolin-driven CRE-LacZ activity in PC12 – cell-based, CRE-LacZ reporter, forskolin-stimulated, primary screen (AID 1146); conditions: luminescence, 4.5 h, higher = more signal, called active from +8 up or from −8 down;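 also: PC12 cells with 6xCRE LacZ reporter stimulated by forskolin 10 µM; beta-galactosidase reporter signal reflecting CREB driven transcription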
[15] = molecular target: Streptavidin (Streptomyces avidinii) (UniProt P22629); assay: compounds binding control protein streptavidin – biophysical, small-molecule microarray, 635/667 nm fluorescence, artefact control for SMM compound annotation, primary screen (AID 1147); conditions: higher = more signal;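 also: signal reflects streptavidin binding to arrayed compounds as a control protein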
Chain of Streptavidin (Streptomyces avidinii) (P22629 whole entry, looked up): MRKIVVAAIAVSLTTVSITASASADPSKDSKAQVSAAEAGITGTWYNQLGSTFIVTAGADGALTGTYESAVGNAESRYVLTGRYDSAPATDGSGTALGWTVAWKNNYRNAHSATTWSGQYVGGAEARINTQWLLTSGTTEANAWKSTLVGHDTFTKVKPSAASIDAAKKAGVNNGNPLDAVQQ

[16] = probe aInhba binding on compound microarray – biochemical, small-molecule microarray, 635/667 nm fluorescence, primary screen (AID 1148); conditions: higher = more signal;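 also: score merges 667nm spot fluorescence with signal-to-noise for antibody binding to printed compounds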
Torsin-1A (Homo sapiens) [17] = molecular target: Torsin-1A (Homo sapiens) (UniProt O14656); assay: TOR1A wild-type binding on microarray – cell lysate, small-molecule microarray, lysate, 635/667 nm, primary screen (AID 1149); conditions: COS7 hTOR1A-WT lysate, 635 nm fluorescence, higher = more signal
Chain of Torsin-1A (Homo sapiens) (O14656 whole entry, looked up): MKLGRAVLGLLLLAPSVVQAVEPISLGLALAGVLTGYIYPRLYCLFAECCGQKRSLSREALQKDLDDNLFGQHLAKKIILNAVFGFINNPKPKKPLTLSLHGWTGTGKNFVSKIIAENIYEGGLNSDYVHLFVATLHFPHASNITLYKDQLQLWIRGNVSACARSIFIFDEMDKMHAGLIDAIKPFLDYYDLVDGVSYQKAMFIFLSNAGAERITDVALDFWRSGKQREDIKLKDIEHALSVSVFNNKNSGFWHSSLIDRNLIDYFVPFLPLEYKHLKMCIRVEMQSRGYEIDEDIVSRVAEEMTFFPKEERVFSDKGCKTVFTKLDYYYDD

Torsin-1A (Homo sapiens) [18] = molecular target: Torsin-1A (Homo sapiens) (UniProt O14656); assay: torsin A mutant lysate binding on microarrays – cell lysate, small-molecule microarray, COS7 lysate, 635/667 nm fluorescence, primary screen (AID 1150); conditions: COS7 hTOR1A mutant lysate, 635 nm fluorescence, higher = more signal;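 also: score pools 667 nm emission and signal to noise measuring lysate protein binding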
[19] = system: Sonic hedgehog protein (Shh); assay: Sonic hedgehog microarray binding compounds – biochemical, small-molecule microarray, 635/667 nm fluorescence, primary screen (AID 1151); conditions: 635 nm fluorescence, higher = more signal;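 also: Shh protein binding to compounds spotted on small-molecule microarray slides; score combines spot fluorescence intensity with signal-to-noise across triplicate slides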

SMILES	composite z-score [1]	composite z-score [2]	composite z-score [3]	composite z-score [4]	composite z-score [5]	composite z-score [6]	z-score [7]	composite z-score (Lefty1)	composite z-score [8]	z-score [9]	composite z-score [10]	z-score [11]	z-score [12]	z-score [13]	z-score [14]	composite z-score [15]	composite z-score [16]	composite z-score (Torsin-1A (Homo sapiens) [17])	composite z-score (Torsin-1A (Homo sapiens) [18])	composite z-score [19]
COC(=O)[C@@]1(Cc2ccccc2)[C@H]2c3cc(C(=O)N4CCCC4)n(Cc4ccc(C)o4)c3C[C@H]2CN1C(=O)c1ccccc1	0.195	1.22	0.752	-0.809	-0.0668	-0.675	0.337	-0.0201	1.18	-2.68 (inactive)	-0.135	-2.17 (inactive)	-0.544 (inactive)	0.962 (inactive)	1.16 (inactive)	1.15	0.181	0.0769	0.537	-0.21
O=C1N(CCS(=O)(=O)c2ccccc2)Cc2ccccc2C[C@]12N=C(c1ccc(OCCCO)cc1)O[C@@H]2c1ccccc1	2.51	1.08	0.342	0.356	1.5	1.91	0.685	0.557	1.13	-1 (inactive)	0.775	-3.53 (inactive)	0.81 (inactive)	0.0686 (inactive)	-1.48 (inactive)	0.196	0.537	0.916	1.02	1.51
Cc1ccccc1C(O)C1C=CC2C(=O)N(C)C(=O)C2N1N1CCCCC1 (stereo not given)	1.87	1.18	0.665	0.908	0.767	0.0201	0.0822	0.0198	0.596	0.497 (inactive)	0.343	0.896 (inactive)	0.46 (inactive)	-0.133 (inactive)	-0.0415 (inactive)	1.24	0.462	0.851	0.696	0.0488
O=C/C=C/c1ccc2c(c1)OCO2	1.33	0.128	0.247	-0.696	0.952	0.398	0.231	0.401	-0.273	-1.04 (inactive)	0.0218	-1.95 (inactive)	-1.39 (inactive)	-0.491 (inactive)	0.106 (inactive)	-0.142	-0.0509	0.219	0.0622	0.504
O=C(CCN1CCOCC1)c1cccc(O)c1	1.52	0.854	0.531	0.884	1.35	1.55	0.574	1.41	1.07	0.618 (inactive)	0.361	-2.97 (inactive)	-0.779 (inactive)	0.182 (inactive)	5.37 (inactive)	0.802	-0.0962	2.59	1.38	1.82
